Data taken from PubChem BioAssay (Tox21).
Records with an inconclusive call do not appear. Calls of active or inactive are those of the source. Unless noted, calls follow the shape of the dose curve; as a rule, active = well fitted curve in the direction sought with a large enough effect in the repeat runs; inconclusive = weak or mixed curves; inactive = no such curve, though single readings can be large; an effect the other way counts as inactive or inconclusive.

Tests used:
[1] = qHTS assay for small molecules that induce genotoxicity in human embryonic kidney cells expressing luciferase-tagged ATAD5 (AID 651632); also: nearly all actives have a fitted effect of over 15% in size
In short: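 Luminescence read-out: after 16 hr compound exposure at 37C, ATAD5-luciferase HEK293T cells received Amplite, 30 min RT, then CCD imaging. A rise in signal marks genotoxic stress.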

[2] = qHTS assay for small molecules that induce genotoxicity in human embryonic kidney cells expressing luciferase-tagged ATAD5 - cell viability (AID 651634; calls by dose curve; also: nearly all actives have a fitted effect of over 25% in size)
In short: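 HEK293T ATAD5-luc cells, 2,000/well; compound 15.5 hr, 37C/5% CO2; CellTiter-Fluor 30 min, 37C; fluorescence read.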

[3] = qHTS assay to test for compound auto fluorescence at 590 nm (red) in HepG2 cells (AID 720674)
In short: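 1 hr compound incubation on HepG2 cells, 37 C, 5% CO2; plate read ex 540 nm / em 590 nm; intensities reported as Rose Bengal sodium equivalents.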

[4] = qHTS assay to test for compound auto fluorescence at 535 nm (green) in HepG2 cells (AID 720675)
[5] = qHTS assay to test for compound auto fluorescence at 590 nm (red) in HEK293 cells (AID 720679)
In short: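 Intensity at 540nm excitation and 590nm emission is reported as Rose Bengal sodium-equivalent autofluorescence. Measurements followed overnight exposure (37C, 5% CO2) of HEK293 cells, 2,000 per well, to 23 nL compound.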

[6] = qHTS assay to test for compound auto fluorescence at 460 nm (blue) in HEK293 cell free culture (AID 720681)
In short: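 Blue fluorescence (Ex 405/Em 460 nm, triamterene-equivalent) was read immediately after pin transfer of compound or DMSO into medium (DMEM, 10% FBS) without cells.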

[7] = qHTS assay to test for compound auto fluorescence at 535 nm (green) in HEK293 cell free culture (AID 720682)
In short: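 Green-channel intensity (Ex/Em 485/535 nm) was recorded from compound-treated wells containing only DMEM with 10% FBS. Fluorescein provided the equivalency standard.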

[8] = qHTS assay to test for compound auto fluorescence at 590 nm (red) in HepG2 cell free culture (AID 720684)
In short: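 Cell-free; medium MEM + 10% FBS; compound or DMSO added by pintool; read Ex 540/Em 590 nm; Rose Bengal sodium as red reference fluorophore.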

[9] = qHTS assay to test for compound auto fluorescence at 460 nm (blue) in HepG2 cell free culture (AID 720685)
In short: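 Cell-free plates of MEM plus 10% FBS received 23 nL compound or DMSO vehicle; blue-channel (405/460 nm) intensity scored against triamterene as reference fluorophore.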

[10] = qHTS assay to test for compound auto fluorescence at 535 nm (green) in HepG2 cell free culture (AID 720686)
[11] = qHTS assay to test for compound auto fluorescence at 460 nm (blue) in HepG2 cells (AID 720687)
In short: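 Blue-channel autofluorescence (Ex/Em 405/460 nm, triamterene-equivalent) was measured after 1 hr compound exposure at 37 C, 5% CO2. Cells were HepG2, plated overnight at 37 C in MEM plus 10% FBS.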

[12] = qHTS assay to identify small molecule antagonists of the estrogen receptor alpha (ER-alpha) signaling pathway - cell viability counter screen (AID 743074; calls by dose curve;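 also: HEK293 cells carrying ER-alpha-UAS-bla reporter stimulated with 17beta-estradiol; nearly all actives have a fitted effect of over 45% in size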)
[13] = qHTS assay to identify small molecule antagonists of the estrogen receptor alpha (ER-alpha) signaling pathway using the BG1 cell line - cell viability counter screen (AID 743081);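 also: compound given together with 17beta-estradiol as the ER stimulus; series mostly up to about 70 µM; nearly all actives have a fitted effect of over 45% in size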
Aromatase (Homo sapiens) = Aromatase (Homo sapiens) (UniProt P11511); assay: qHTS assay to identify aromatase inhibitors (AID 743083); also: series mostly up to about 70 µM; nearly all actives have a fitted effect of over 55% in size
Aromatase (Homo sapiens), sequence (P11511 whole entry, looked up): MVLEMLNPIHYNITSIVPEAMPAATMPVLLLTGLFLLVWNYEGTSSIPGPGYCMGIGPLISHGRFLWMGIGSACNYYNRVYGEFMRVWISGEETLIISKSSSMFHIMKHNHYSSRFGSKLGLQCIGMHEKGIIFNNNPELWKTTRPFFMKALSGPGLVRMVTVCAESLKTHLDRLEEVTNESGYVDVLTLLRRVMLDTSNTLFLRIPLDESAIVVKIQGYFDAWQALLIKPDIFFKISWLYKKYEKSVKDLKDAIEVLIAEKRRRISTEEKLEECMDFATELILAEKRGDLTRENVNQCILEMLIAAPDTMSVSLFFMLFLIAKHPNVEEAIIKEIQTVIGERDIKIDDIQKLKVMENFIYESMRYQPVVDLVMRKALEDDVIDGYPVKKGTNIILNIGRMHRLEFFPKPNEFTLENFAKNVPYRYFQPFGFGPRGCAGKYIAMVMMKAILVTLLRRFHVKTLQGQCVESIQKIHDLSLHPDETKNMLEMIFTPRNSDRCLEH

[14] = qHTS assay to identify aromatase inhibitors - cell viability counter screen (AID 743084);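 also: cells stimulated with testosterone during compound exposure; nearly all actives have a fitted effect of over 55% in size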
[15] = target: Aryl hydrocarbon receptor (Homo sapiens) (UniProt P35869); assay: qHTS assay to identify small molecule that activate the aryl hydrocarbon receptor (AhR) signaling pathway (AID 743085);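 also: HG2L7.5c1 human HepG2 liver cells with stably integrated DRE-driven firefly reporter; series mostly up to about 70 µM; nearly all actives have a fitted effect of over 15% in size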
Aryl hydrocarbon receptor (Homo sapiens), sequence (P35869 whole entry, looked up): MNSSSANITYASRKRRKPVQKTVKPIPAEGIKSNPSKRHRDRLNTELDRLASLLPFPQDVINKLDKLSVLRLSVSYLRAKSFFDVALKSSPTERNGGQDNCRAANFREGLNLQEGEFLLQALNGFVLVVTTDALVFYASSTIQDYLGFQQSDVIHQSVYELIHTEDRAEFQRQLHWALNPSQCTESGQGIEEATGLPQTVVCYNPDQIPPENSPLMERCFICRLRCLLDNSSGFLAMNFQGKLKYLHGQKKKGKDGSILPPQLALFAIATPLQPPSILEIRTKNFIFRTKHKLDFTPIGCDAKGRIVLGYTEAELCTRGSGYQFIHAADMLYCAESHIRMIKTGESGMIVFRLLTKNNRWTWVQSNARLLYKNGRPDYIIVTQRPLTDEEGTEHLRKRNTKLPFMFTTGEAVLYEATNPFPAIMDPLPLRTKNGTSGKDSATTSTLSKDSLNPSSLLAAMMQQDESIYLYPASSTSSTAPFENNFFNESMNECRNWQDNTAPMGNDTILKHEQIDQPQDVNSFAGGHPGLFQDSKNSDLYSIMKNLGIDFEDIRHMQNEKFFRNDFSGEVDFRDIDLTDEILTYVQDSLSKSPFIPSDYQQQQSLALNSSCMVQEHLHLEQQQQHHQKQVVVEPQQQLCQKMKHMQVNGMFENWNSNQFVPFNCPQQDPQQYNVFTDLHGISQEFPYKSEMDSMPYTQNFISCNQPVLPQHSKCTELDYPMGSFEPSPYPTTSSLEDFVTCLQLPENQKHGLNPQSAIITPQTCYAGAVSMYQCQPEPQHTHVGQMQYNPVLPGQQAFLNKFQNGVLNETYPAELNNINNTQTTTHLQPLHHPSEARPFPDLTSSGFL
In short: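 AhR agonist activity is inferred from enhanced light output of a DRE-controlled firefly luciferase reporter in HepG2 cells, measured with ONE-Glo following 24 h treatment at 37C.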

[16] = qHTS assay to identify small molecule that activate the aryl hydrocarbon receptor (AhR) signaling pathway - cell viability counter screen (AID 743086);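 also: HepG2 liver cells carrying the AhR DRE luciferase reporter; series mostly up to about 70 µM; nearly all actives have a fitted effect of over 45% in size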
In short: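 Cytotoxicity counter screen: CellTiter-Fluor signal (30 min, 37 C) in 4000 HepG2 cells/well carrying the DRE-luciferase reporter, following 24 h compound exposure at 37 C.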

[17] = qHTS assay to identify small molecule phospholipidosis (PLD) inducers (AID 1259344; active = well fitted curve in the direction sought with a large enough effect; an effect the other way counts as inactive or inconclusive)
In short: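 Phospholipid accumulation was scored by imaging: fixed, Hoechst-counterstained HepG2 cells stained with LipidTOX Red after 24 h compound exposure at 37 C. Read-outs were pit count and pit intensity per well or per cell, with amiodarone and DMSO controls.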

[18] = target: Nuclear receptor subfamily 1 group I member 2 (Rattus norvegicus) (UniProt Q9R1A7); assay: Rat pregnane X receptor (rPXR) activation by small molecules, qHTS assay (AID 1346983); settings: rPXR luciferase reporter cells, One-Glo luminescence, 24 h; max activation: hits give high values; also: nearly all actives have a fitted effect of over 20% in size
Nuclear receptor subfamily 1 group I member 2 (Rattus norvegicus), sequence (Q9R1A7 whole entry, looked up): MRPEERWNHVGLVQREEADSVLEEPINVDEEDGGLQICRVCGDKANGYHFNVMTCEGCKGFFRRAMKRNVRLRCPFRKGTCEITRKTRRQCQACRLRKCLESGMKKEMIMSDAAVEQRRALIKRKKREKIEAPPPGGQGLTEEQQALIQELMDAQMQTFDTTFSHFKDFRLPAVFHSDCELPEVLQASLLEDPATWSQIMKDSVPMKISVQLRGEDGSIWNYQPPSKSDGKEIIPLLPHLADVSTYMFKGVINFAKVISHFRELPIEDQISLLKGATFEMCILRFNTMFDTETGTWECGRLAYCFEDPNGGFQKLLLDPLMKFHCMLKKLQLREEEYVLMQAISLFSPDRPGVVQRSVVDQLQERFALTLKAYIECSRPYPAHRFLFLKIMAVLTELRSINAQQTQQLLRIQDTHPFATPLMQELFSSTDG
In short: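 Luminescent readout (One-Glo luciferase, 30 min room temperature) followed 24 hr compound treatment at 37 C of rPXR cells plated 2,000 per well and preincubated 5hr; qHTS format with compounds delivered in DMSO.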

[19] = target: Nuclear receptor subfamily 1 group I member 2 (Homo sapiens) (UniProt O75469); assay: CYP3A4 induction through human pregnane X receptor (PXR) by small molecules, qHTS assay (AID 1346984); also: nearly all actives have a fitted effect of over 40% in size
In short: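 HepG2-derived DPX-2 line carrying PXR plus a CYP3A4-promoter luciferase reporter; cells plated 5 hr, compound-exposed 24 hr at 37C. CYP3A4 activity probed with 3uM (final) Luciferin-IPA for 3hr, then luciferase read after One-Glo.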
% is scaled to controls: 0 for no effect and ±100 for the full control effect.

C[C@@H](Cc1ccccc1)N(C)C
inactive: Potency [1] | Potency [2] | outcome [3] | Potency [4] | outcome [5] | Potency [6] | Potency [7] | outcome [8] | Potency [9] | Potency [10] | Potency [11] | Potency [12] | Potency [13] | Potency (Aromatase (Homo sapiens)) | Potency [14] | Potency [15] | Potency [16] | Potency [17] | max activation [18] -2.61% | Potency [19]

c1ccccc1
inactive: Potency [1] | Potency [2] | Potency [4] | outcome [5] | Potency [6] | Potency [7] | outcome [8] | Potency [9] | Potency [10] | Potency [11] | Potency [12] | Potency [13] | Potency (Aromatase (Homo sapiens)) | Potency [14] | Potency [16]

COc1ccc2c3c1O[C@H]1[C@@H](O)C=C[C@H]4[C@@H](C2)NCC[C@@]341
inactive: Potency [1] | Potency [2] | outcome [3] | Potency [4] | outcome [5] | Potency [6] | Potency [7] | outcome [8] | Potency [9] | Potency [10] | Potency [11] | Potency [12] | Potency [13] | Potency (Aromatase (Homo sapiens)) | Potency [14] | Potency [15] | Potency [16] | Potency [17] | max activation [18] -0.689% | Potency [19]

C=CCN(C1=NCCN1)c1c(Cl)cccc1Cl
inactive: Potency [1] | Potency [2] | outcome [3] | Potency [4] | outcome [5] | Potency [6] | Potency [7] | outcome [8] | Potency [9] | Potency [10] | Potency [11] | Potency [12] | Potency [13] | Potency (Aromatase (Homo sapiens)) | Potency [14] | Potency [15] | Potency [16] | Potency [17] | max activation [18] -3.97% | Potency [19]

Oc1c(Cl)cc(Cl)cc1Cl
inactive: outcome [3] | Potency [4] | outcome [5] | Potency [6] | Potency [7] | outcome [8] | Potency [9] | Potency [10] | Potency [11] | Potency (Aromatase (Homo sapiens))

O=C(C[C@@H]1NCCC[C@H]1O)Cn1cnc2cc(Br)c(Cl)cc2c1=O
inactive: Potency [1] | Potency [2] | outcome [3] | Potency [4] | outcome [5] | Potency [6] | Potency [7] | outcome [8] | Potency [9] | Potency [10] | Potency [11] | Potency [12] | Potency [13] | Potency (Aromatase (Homo sapiens)) | Potency [14] | Potency [16] | Potency [17] | max activation [18] 5.28% | Potency [19]

COC1=CC=C2[C@H]3Cc4ccc(OC)c5c4[C@@]2(CCN3C)[C@H]1O5
inactive: Potency [1] | Potency [2] | outcome [3] | Potency [4] | outcome [5] | Potency [6] | Potency [7] | outcome [8] | Potency [9] | Potency [10] | Potency [11] | Potency [12] | Potency [13] | Potency (Aromatase (Homo sapiens)) | Potency [14] | Potency [15] | Potency [16] | Potency [17] | max activation [18] -7.33% | Potency [19]

CCC(=O)O[C@]1(c2ccccc2)CCN(C)C[C@H]1C
inactive: Potency [1] | Potency [2] | outcome [3] | Potency [4] | outcome [5] | Potency [6] | Potency [7] | outcome [8] | Potency [9] | Potency [10] | Potency [11] | Potency [12] | Potency [13] | Potency (Aromatase (Homo sapiens)) | Potency [14] | Potency [15] | Potency [16] | Potency [17] | max activation [18] -0.104% | Potency [19]

CCNC(C)Cc1cccc(C(F)(F)F)c1 (stereo not drawn)
inactive: Potency [1] | Potency [2] | outcome [3] | Potency [4] | outcome [5] | Potency [6] | Potency [7] | outcome [8] | Potency [9] | Potency [10] | Potency [11] | Potency [12] | Potency [13] | Potency (Aromatase (Homo sapiens)) | Potency [14] | Potency [15] | Potency [16] | Potency [17] | max activation [18] -1.05% | Potency [19]

C=C[C@H]1CN2CC[C@H]1C[C@@H]2[C@@H](O)c1ccnc2ccccc12
inactive: Potency [1] | Potency [2] | outcome [3] | Potency [4] | outcome [5] | Potency [6] | Potency [7] | outcome [8] | Potency [9] | Potency [10] | Potency [11] | Potency [12] | Potency [13] | Potency (Aromatase (Homo sapiens)) | Potency [14] | Potency [15] | Potency [16] | Potency [17] | max activation [18] -2.95% | Potency [19]

OC(c1ccccc1)(c1ccccc1)C1CN2CCC1CC2 (stereo not drawn)
inactive: Potency [1] | Potency [2] | outcome [3] | Potency [4] | outcome [5] | Potency [6] | Potency [7] | outcome [8] | Potency [9] | Potency [10] | Potency [11] | Potency [12] | Potency [13] | Potency (Aromatase (Homo sapiens)) | Potency [14] | Potency [15] | Potency [16] | Potency [17] | max activation [18] 17.5% | Potency [19]

COc1ccc(OC)c([C@@H](O)[C@H](C)N)c1
inactive: Potency [1] | Potency [2] | outcome [3] | Potency [4] | outcome [5] | Potency [6] | Potency [7] | outcome [8] | Potency [9] | Potency [10] | Potency [11] | Potency [12] | Potency [13] | Potency (Aromatase (Homo sapiens)) | Potency [14] | Potency [15] | Potency [16] | Potency [17] | max activation [18] -3.61% | Potency [19]

CNc1ccc(C(=O)CC(O)CCC(C)C2OC(=O)CC(O)CC(=O)CC(O)CC(O)CC(O)CC(O)CC3(O)CC(O)C(C(=O)OC)C(CC(O[C@@H]4O[C@H](C)[C@@H](O)[C@H](N)[C@@H]4O)/C=C/C=C/C=C/C=C/C=C/C=C/C=C/C2C)O3)cc1 (stereo partly drawn)
inactive: Potency [1] | Potency [2] | Potency [4] | outcome [5] | Potency [6] | Potency [7] | outcome [8] | Potency [9] | Potency [10] | Potency [11] | Potency [12] | Potency [13] | Potency (Aromatase (Homo sapiens)) | Potency [14] | Potency [15] | Potency [16] | Potency [17] | max activation [18] -1.47% | Potency [19]
